This is one part of a sample in which hits are shown more often than they occur.
Pf Dd2 inh: qHTS Primary assay for Inhibitors of Plasmodium falciparum Dd2 growth in vitro | P. falciparum Dd2 growth, SYBR Green, 72 h | Potency, µM (doses to about 28.9 µM), for the others: top-dose activity, negative = inhibition, usual class: inhibitors | actives 4.3% (n = 120,000) | AID 1347417, 2020; active means well fitted inhibition curve with a large enough effect;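 further: plate controls were DMSO vehicle for no effect and reference drug for full effect; nearly all actives have a fitted effect of over 65% in size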
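Infected erythrocytes (Dd2, 0.3% parasitemia, 2.5% hematocrit final) are added to compound in RPMI-1640/Albumax II medium, grown 72 h at 37C in low oxygen, then lysed with saponin/Triton-X containing SYBR Green and read by fluorescence.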
Active calls of the source: *; i = inactive; [ ] = remark or other dose. Potency means the concentration at half of the fitted maximal effect.

SMILES	Pf Dd2 inh
COC(=O)c1cn([C@H]2CO[C@H]3[C@@H]2OC[C@@H]3NC(=O)COc2ccccc2)nn1	i
O=C1Nc2ccccc2CC12CN([S+](=O)([O-])c1cccs1)C2	1%
Cn1cc(CN2CCOc3cc([S+](=O)([O-])Nc4nncs4)ccc3C2)cn1	i
O=C(NCc1ccco1)c1ccc2c(c1)N(Cc1ccc(Cl)cc1)C(=O)c1ccccc1S2	-7%
COc1cccc(NC(=O)c2ccc3c(c2)NC(C)(COCCN(C)C)CO3)c1 (stereo not given)	-9%[44.1 µM]
Cc1cccc(Nc2nc(-c3ccccc3)nc3ccccc23)c1	-20%
CC(C)(C)CC(=O)Nc1nc2c(s1)C[C@@H]1[C@](C)(CO)[C@H](O)CC[C@@]1(C)[C@@H]2CC(=O)NCc1ccccc1	i
CCCN(CCC)CCCNC(=O)C1CCN(c2nc3ccc(CC)cc3s2)CC1	7.1µM*
Cc1ccc(-n2cc(CN(C)C(C)C(=O)N(C)C)c(-c3cccc(C)c3)n2)cc1 (stereo not given)	4µM*
COc1cccc(CC(=O)N2CCC([C@H]3[C@@H](OC)C(=O)N3C(C)C)CC2)c1	-11%
CNC(=O)[C@@H]1C[C@@H](n2cc(CNC(=O)Nc3cc(C)ccc3C)nn2)CN1	0%
COc1ccccc1N1CCN(c2ncc3c(n2)CCN(Cc2ccccc2F)C3)CC1	42%[5.79 µM]
CCC(=O)N1CCc2oc(C)c(C(=O)N(C)C)c2C1	i
CCOc1cccc(C2c3c(-c4cc(C)ccc4O)n[nH]c3C(=O)N2Cc2ccco2)c1 (stereo not given)	10µM*
O=C(c1ccc2c(c1)OCO2)N1CCCC2(C1)NC(=O)N(Cc1ccc(Cl)cc1)C2=O (stereo not given)	i
Cc1cc(C)cc(OCC(=O)c2ccc3c(c2)N(CC(=O)N2CCOCC2)C(=O)CO3)c1	9%
Cc1ccc(C(=O)NCC(=O)N2CCCCCCNC(=O)CC2c2ccccc2)s1 (stereo not given)	12%
O=C(c1ccccc1Cl)N1CCN(c2cc(C(F)(F)F)ncn2)CC1	-13%
COCC1CN(C2CCC2)CC12CCN(C(=O)c1ccco1)CC2 (stereo not given)	-16%
O[C@@H]1C[C@@H](c2nc(Cc3ccccc3)no2)N(Cc2ccccc2)C1	i
CCOC(=O)C[C@@H]1C[C@@H](C(C)C)[C@H](CNC(=O)c2ccc(F)cc2)C=C1C	11µM*
COc1ccc(CN2CCCC(CO)(CC3CC3)C2)c(F)c1 (stereo not given)	13µM*
CCc1noc(-c2cn(C3CCN(C(=O)c4cccn4C)CC3)nn2)n1	i
Cc1noc(C)c1-c1cc2c(cc(-c3ccccc3)n2C)c(-c2cnn(C)c2)n1	-26%[44.1 µM]
c1cc(Cn2ccc3c(N4CCOCC4)nc(-c4cn[nH]c4)cc32)ccn1	3%[44.1 µM]
SMILES	Pf Dd2 inh
CCNC(=O)c1n[nH]c2c1CN(C(=O)c1cccc(Cl)c1)CC2	i
CN(CC1CCOC1)C(=O)Cc1cccc(F)c1 (stereo not given)	i[5.79 µM]
O[C@@H]1C[C@@H](c2nc(-c3ccc4c(c3)OCO4)no2)N(Cc2ccccc2)C1	i
CN1CC(=O)N(C2CCNC2)Cc2c(NC3CCCC3)ncnc21 (stereo not given)	10%
CCN1C(=O)c2ccccc2Sc2ccc(NC(=O)c3cccc(C)c3)cc21	i
Cc1ccc(-c2nnc(Nc3ccc(F)cc3)c3ccccc23)cc1S(=O)(=O)NC(C)C	11µM*
CCc1ccc(Nc2ncnc3sc4c(c23)CCCC4)cc1	i
CCCCN(CCC(=O)NCc1ccco1)C(=O)c1cc(C)oc1C	-8%
CCc1cn(C[C@@H](C(=O)O)N(CC)CC)c(=O)[nH]c1=O	0%[44.1 µM]
CCN1C(=O)N(c2ccc(C(C)=O)cc2)S(=O)(=O)c2ccccc21	31%
CN(Cc1ccccc1)Cc1cc(C[C@@H]2CC[C@H](O)[C@@H](CN)O2)no1	i
CCOc1ccccc1NC(=O)CSc1nc2c(c(=O)[nH]1)CCC2	i
CC1(c2cccnc2)N(Cc2ccccc2)C(=O)OC12CCN(C(=O)C1CCC1)CC2 (stereo not given)	-17%[44.1 µM]
Cc1ccccc1-c1cc(C(=O)NCCc2cnc[nH]2)c2c(c1)N(C)CCO2	i
COc1cccc(C(=O)N2CCc3nc(C)nc(-c4ccc(Cl)cc4)c3CC2)c1	i
Cc1oc2c(c1C(=O)N1CCN(C3CCCC3)CC1)CN(Cc1cccc(F)c1)CC2	8.9µM*
CCN1CCN(c2cc(C)c3cc(NC(=O)c4cccc(C(F)(F)F)c4)ccc3n2)CC1	5.6µM*
CCCCOC(=O)c1ccc(NC(=O)c2sc3nc(C)cc(C)c3c2N)cc1	-14%
COc1ccc(-c2cc(N3CCC(NC(=O)c4ccc(C)cc4)C3)n[nH]2)cc1 (stereo not given)	11µM*
O=C(Nc1ccc2c(N3CCOCC3)ncnc2c1)c1ccccc1C(F)(F)F	i
Cc1nc(C)c(C(=O)N2CC(Oc3ccccc3-c3nc(C4CC4)no3)C2)s1	i
C1=C(c2cc(-c3cccc4[nH]ccc34)cn3cncc23)CCOC1	-24%[44.1 µM]
CCc1ccc(C2CC(C(=O)NC(C)c3ccccc3)CN(C(=O)c3ccoc3)C2)cc1 (stereo not given)	i
Cc1sc2c(c1C)c(=O)n(CCc1ccccc1)c(=O)n2Cc1ccccc1Cl	54%
O=C(c1cccnc1)N1CCCC2(COc3ccccc3[S+](=O)([O-])N2)C1 (stereo not given)	11%
SMILES	Pf Dd2 inh
CC[C@@]1(C(=O)O)C[C@H](C(=O)NC(CO)CO)[C@H](c2ccc(F)cc2)N1C	-12%
Cc1ccc(-c2nnc(SCC(=O)NC3CCCC3)nc2-c2ccc(C)cc2)cc1	5µM*
COc1ccc(C(NC(=O)c2cccc(-n3cnnc3)n2)C2CC(O)C2)cn1 (stereo not given)	-12%
Cc1cc(C)cc(Nc2nc3c(S(=O)(=O)c4cccc(Cl)c4)nnn3c3ccsc23)c1	-11%
COCC(=O)Nc1ccc(-c2noc([C@@H]3CCCN3CC(C)C)n2)cn1	11µM*
CCOC(=O)c1cnc2c(ccc3ccccc32)c1Nc1ccccc1OCC	30%
CCCCSc1nc(-c2cccc(OC)c2)nc2c1Cc1c(CO)cnc(C)c1O2	-14%
COCCNc1ncccc1-c1noc([C@@H]2CCCN2Cc2ccccc2OC)n1	7.9µM*
COc1ccc(NC(=O)Cn2cc(S(=O)(=O)c3ccccc3)c(=O)c3cc4c(cc32)OCO4)cc1	-16%
Cc1noc(C)c1CC(=O)N1CCC(Cc2noc(-c3ccccc3)n2)C1 (stereo not given)	-17%
CCOC(=O)c1c(NC(=O)c2ccc(OC)cc2)sc2c1CCCCC2	30%
COc1ccc(-c2cc(N3CCCC(NC(=O)c4cccc(N(C)C)c4)C3)n[nH]2)cc1 (stereo not given)	i
O=C(NCc1ccccc1-n1cccn1)C1NCCc2[nH]cnc21 (stereo not given)	10%
Cc1ccc(C(=O)N2CCC(N3Cc4cnc(C)n4C3=O)CC2)cc1	-23%[44.1 µM]
COc1ccc(Cl)cc1-c1ccc2c(c1)C(=O)N1C[C@H](O)C[C@H]1C(=O)N2	-5%[44.1 µM]
CCN(CC)C(=O)C[C@@H]1CCNC[C@@H]1Cc1cc(-c2ccc(C(C)(C)C)cc2)on1	4.5µM*

From PubChem BioAssay
